In all, about 11,000 sequences were measured (“log2 fold change”: median about 0.00022, highest 2% from about 0.34 on). The list shows a part of the results.
molecular target: GST-SBP-SLBP (stem-loop binding protein) (Homo sapiens, UniProt Q14493 1-270); experiment: targeted RNA Bind-n-Seq; RBNS binding buffer: 25 mM Tris pH 7.5, 150 mM KCl, 3 mM MgCl2, 0.1% Tween, 0.5 mg/mL BSA, 1 mM DTT; 27 nM protein, 750 pM RNA pool; temperature not stated; high values mean tight binding; details: protein: recombinant; tags: N-terminal GST and SBP (pGEX6P1-SBP); structured_RNA
In short: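 Read counts per sequence supply the binding signal, defined as the DEseq fold change on a binary-logarithm scale. These counts came from RNA of a designed, T7-transcribed oligo pool at 750 pM that bound 27 nM of GST-SBP-tagged protein, made in Rosetta(DE3) pLysS E. coli and glutathione-purified, in RBNS binding buffer. The bound RNA was reverse transcribed with a 10-nucleotide barcoded primer, PCR-amplified and sequenced on a MiSeq with 200-cycle paired-end reads, then processed with FLASH and HISAT2 and collapsed by barcode.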

**Q.** How did the binding signal turn out when “GGUCACGUCUCAAUCAACUCAUUAGAGGGGGGGAAAACCCCUUUGCCCUCACCUUCAACAGCUCGCAGUCAAG” was run?
**A.** 0.303 ± 0.392 log2 fold change

**Q.** How did the binding signal turn out when “GGUCACGUCUCAAUCAACUCAUUAGAGGGGGGGAAAACCCCUUUGCCCUCAUCUUCAACAGCUCGCAGUCAAG” was run?
**A.** 0.356 ± 0.431 log2 fold change

**Q.** With “GGUCACGUCUCAAUCAACUCCAUAGAGGGGGGGAAAACCCCUUUACCCUCAUUUUCAACAGCUCGCAGUCAAG” as the sequence, how does the binding signal read?
**A.** 0.342 ± 0.445 log2 fold change

**Q.** How did the binding signal turn out when “GGUCACGUCUCAAUCAACUCAACAGAGGGGGGGAAAACCCCUUUACCCUCAUUUUCAACAGCUCGCAGUCAAG” was run?
**A.** 0.422 ± 0.451 log2 fold change

**Q.** For “GGUCACGUCUCAAUCAACUCCAUAGAGGGGGGGAAAACCCCUUUGCCCUCAAUUUCAACAGCUCGCAGUCAAG”, which binding signal is on record?
**A.** 0.426 ± 0.447 log2 fold change

**Q.** How did the binding signal turn out when “GGUCACGUCUCAAUCAACUCCAUAGAGGGGGGGAAAACCCCUUUGCCCUCAUUUUCAACAGCUCGCAGUCAAG” was run?
**A.** 0.381 ± 0.414 log2 fold change

**Q.** For “GGUCACGUCUCAAUCAACUCUCCAGAGGGGGGGAAAACCCCUUUGCCCUCCAUUUCAACAGCUCGCAGUCAAG”, which binding signal is on record?
**A.** 0.536 ± 0.422 log2 fold change

**Q.** With “GGUCACGUCUCAAUCAACUCUUCAGAGGGGGGGAAAACCCCUUUGCCCUCAAUUUCAACAGCUCGCAGUCAAG” as the sequence, how does the binding signal read?
**A.** 0.337 ± 0.433 log2 fold change

**Q.** Which binding signal does the source give for “GGUCACGUCUCAAUCAACUCCUACGAGGGGGGGAAAACCCCUUUACCCUCAACCUCAACAGCUCGCAGUCAAG” here?
**A.** 0.619 ± 0.434 log2 fold change

**Q.** How did the binding signal turn out when “GGUCACGUCUCAAUCAACUCCUACGAGGGGGGGAAAACCCCUUUACCCUCAUCAUCAACAGCUCGCAGUCAAG” was run?
**A.** 0.348 ± 0.402 log2 fold change

**Q.** How did the binding signal turn out when “GGUCACGUCUCAAUCAACUCCUACGAGGGGGGGAAAACCCCUUUACCCUCAAAUUCAACAGCUCGCAGUCAAG” was run?
**A.** 0.442 ± 0.411 log2 fold change

**Q.** Which binding signal does the source give for “GGUCACGUCUCAAUCAACUCACACGAGGGGGGGAAAACCCCUUUACCCUCAUCCUCAACAGCUCGCAGUCAAG” here?
**A.** 0.453 ± 0.432 log2 fold change

**Q.** Which binding signal does the source give for “GGUCACGUCUCAAUCAACUCCUACGAGGGGGGGAAAACCCCUUUACCCUCAUAAUCAACAGCUCGCAGUCAAG” here?
**A.** 0.382 ± 0.421 log2 fold change

**Q.** How did the binding signal turn out when “GGUCACGUCUCAAUCAACUCAGGUCCAGGAGUUUACUCCUGCAAUUUCAACAGCUCGCAGUCAAG” was run?
**A.** 0.516 ± 0.297 log2 fold change

**Q.** Which binding signal does the source give for “GGUCACGUCUCAAUCAACUCAAUCUCAGGAGUUUACUCCUGCAAAGUCAACAGCUCGCAGUCAAG” here?
**A.** 0.321 ± 0.217 log2 fold change

**Q.** For “GGUCACGUCUCAAUCAACUCAUCUUCAGGAGUUUGCUCCUGCAAUCUCAACAGCUCGCAGUCAAG”, which binding signal is on record?
**A.** 0.328 ± 0.197 log2 fold change

**Q.** How did the binding signal turn out when “GGUCACGUCUCAAUCAACUCUUCCCCAGGAGUUUACUCCUGCAUUUUCAACAGCUCGCAGUCAAG” was run?
**A.** 0.302 ± 0.227 log2 fold change

**Q.** With “GGUCACGUCUCAAUCAACUCAACUCCAGGAGUUUACUCCUGUAAUCUCAACAGCUCGCAGUCAAG” as the sequence, how does the binding signal read?
**A.** 0.456 ± 0.227 log2 fold change

**Q.** How did the binding signal turn out when “GGUCACGUCUCAAUCAACUCAGGUCCAGGAGUUUACUCCUGCAAAUUCAACAGCUCGCAGUCAAG” was run?
**A.** 0.356 ± 0.313 log2 fold change

**Q.** With “GGUCACGUCUCAAUCAACUCUAGUCCAGGAGUUUACUCCUGUUUAUUCAACAGCUCGCAGUCAAG” as the sequence, how does the binding signal read?
**A.** 0.313 ± 0.255 log2 fold change

**Q.** How did the binding signal turn out when “GGUCACGUCUCAAUCAACUCAUCGCCAGGAGUUUACUCCUGCUAAUUCAACAGCUCGCAGUCAAG” was run?
**A.** 0.301 ± 0.286 log2 fold change

**Q.** How did the binding signal turn out when “GGUCACGUCUCAAUCAACUCAUCUCCAGGAGUUUCCUCCUGCAUACUCAACAGCUCGCAGUCAAG” was run?
**A.** 0.323 ± 0.222 log2 fold change

**Q.** For “GGUCACGUCUCAAUCAACUCAUGUCCAGGAGUUUACUCCUGCAAUCUCAACAGCUCGCAGUCAAG”, which binding signal is on record?
**A.** 0.371 ± 0.281 log2 fold change

**Q.** How did the binding signal turn out when “GGUCACGUCUCAAUCAACUCAAUUCCAGGAGUUUCCUCCUGCAUUUUCAACAGCUCGCAGUCAAG” was run?
**A.** 0.321 ± 0.19 log2 fold change

**Q.** For “GGUCACGUCUCAAUCAACUCAUUCCCAGGAGUUUACUCCUGUAAUUUCAACAGCUCGCAGUCAAG”, which binding signal is on record?
**A.** 0.331 ± 0.233 log2 fold change

**Q.** With “GGUCACGUCUCAAUCAACUCAAUCCCAGGAGUUUUCUCCUGCAAUGUCAACAGCUCGCAGUCAAG” as the sequence, how does the binding signal read?
**A.** 0.317 ± 0.214 log2 fold change

**Q.** “GGUCACGUCUCAAUCAACUCAAGUCCAGGAGUUUUCUCCUGCAAAGUCAACAGCUCGCAGUCAAG” was tested. Which binding signal did it give?
**A.** 0.447 ± 0.258 log2 fold change

**Q.** “GGUCACGUCUCAAUCAACUCUUCGCCCAGGGAAAGCCCUGGUUAUUUCAACAGCUCGCAGUCAAG” was tested. Which binding signal did it give?
**A.** 0.464 ± 0.319 log2 fold change

**Q.** For “GGUCACGUCUCAAUCAACUCUUCUCCCAGGGAAAGCCCUGGUUAACUCAACAGCUCGCAGUCAAG”, which binding signal is on record?
**A.** 0.335 ± 0.269 log2 fold change

**Q.** “GGUCACGUCUCAAUCAACUCUUCUCCCAGGGAAACCCCUGGUUAUUUCAACAGCUCGCAGUCAAG” was tested. Which binding signal did it give?
**A.** 0.372 ± 0.273 log2 fold change

**Q.** With “GGUCACGUCUCAAUCAACUCUUCUCCCAGGGAAAGCCCUGGCAAUUUCAACAGCUCGCAGUCAAG” as the sequence, how does the binding signal read?
**A.** 0.428 ± 0.307 log2 fold change

**Q.** “GGUCACGUCUCAAUCAACUCUAUCUCCAGGGAAAUCCCUGGCAAUGUCAACAGCUCGCAGUCAAG” was tested. Which binding signal did it give?
**A.** 0.418 ± 0.298 log2 fold change

**Q.** Which binding signal does the source give for “GGUCACGUCUCAAUCAACUCUAUCUCCAGGGAAAUCCCUGGUAAACUCAACAGCUCGCAGUCAAG” here?
**A.** 0.306 ± 0.25 log2 fold change

**Q.** “GGUCACGUCUCAAUCAACUCAGUCUCCAGGGAAAUCCCUGGUAUUUUCAACAGCUCGCAGUCAAG” was tested. Which binding signal did it give?
**A.** 0.347 ± 0.308 log2 fold change

**Q.** Which binding signal does the source give for “GGUCACGUCUCAAUCAACUCAAUCUCCAGGGAAAGCCCUGGCAAUGUCAACAGCUCGCAGUCAAG” here?
**A.** 0.309 ± 0.299 log2 fold change

**Q.** “GGUCACGUCUCAAUCAACUCAGUCUCCAGGGAAAUCCCUGGCAAUCUCAACAGCUCGCAGUCAAG” was tested. Which binding signal did it give?
**A.** 0.4 ± 0.338 log2 fold change

**Q.** Which binding signal does the source give for “GGUCACGUCUCAAUCAACUCAAUCUCCAGGGAAAACCCUGGCAAUGUCAACAGCUCGCAGUCAAG” here?
**A.** 0.578 ± 0.314 log2 fold change

**Q.** Which binding signal does the source give for “GGUCACGUCUCAAUCAACUCUUUCUCCAGGGAAAUCCCUGGCUAUCUCAACAGCUCGCAGUCAAG” here?
**A.** 0.375 ± 0.236 log2 fold change

**Q.** For “GGUCACGUCUCAAUCAACUCAUCUUCCAGGGAAAACCCUGGCUAAUUCAACAGCUCGCAGUCAAG”, which binding signal is on record?
**A.** 0.36 ± 0.265 log2 fold change

**Q.** For “GGUCACGUCUCAAUCAACUCAUUUUCCAGGGAAACCCCUGGCUAAUUCAACAGCUCGCAGUCAAG”, which binding signal is on record?
**A.** 0.348 ± 0.267 log2 fold change

**Q.** With “GGUCACGUCUCAAUCAACUCAUUCCCCAGGGAAACCCCUGGCUAACUCAACAGCUCGCAGUCAAG” as the sequence, how does the binding signal read?
**A.** 0.341 ± 0.323 log2 fold change

**Q.** How did the binding signal turn out when “GGUCACGUCUCAAUCAACUCUUCCCCCAGGGAAACCCCUGGCUAAUUCAACAGCUCGCAGUCAAG” was run?
**A.** 0.313 ± 0.254 log2 fold change

**Q.** How did the binding signal turn out when “GGUCACGUCUCAAUCAACUCAUUCGCCAGGGAAACCCCUGGGUAUUUCAACAGCUCGCAGUCAAG” was run?
**A.** 0.329 ± 0.31 log2 fold change

**Q.** Which binding signal does the source give for “GGUCACGUCUCAAUCAACUCAUACGAGGGGGGGAAAACCCCUUUACCCUCAAAUUCAACAGCUCGCAGUCAAG” here?
**A.** 0.598 ± 0.45 log2 fold change

— publication PMC5892938, “SARNAclust: Semi-automatic detection of RNA protein binding motifs from immunoprecipitation data”
